# Experimental data taken from the supplement of paper PMC8728848.
# The sample as a whole holds a higher share of the strongest signals than the screen did.
# B1: CAA (Caragana arborescens) (protein)
# chain: VAVEFDTFDNPDWDPRTKHIGIDVNSIRSNKTTQWGFWNRQVADVDISYEASSKTLNVSLYYPGESYIVTDVVDLKDILPEWVRIGF
# Key:
# Experiment in all cases: glycan array binding signal (z-score within array); higher = stronger binding
# Settings in all cases: glycan notation: IUPAC condensed, linker removed
# [1] = biological target: Fuc(a1-2)Gal(b1-3)GlcNAc(b1-2)Man(a1-3)[Fuc(a1-2)Gal(b1-3)GlcNAc(b1-2)Man(a1-6)]Man(b1-4)GlcNAc(b1-4)GlcNAc
# Method in brief: (§1)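 Glycan array data came from 3228 arrays in the Consortium for Functional Glycomics database, and only arrays with an available protein sequence were kept. Glycan names were put into IUPAC-condensed notation, and columns mapping to the same glycan were averaged. The binding signal is a within-array Z-score, averaged across arrays of one protein sequence run at different concentrations or buffers and across linkers. A negative Z-score can be read as non-binding.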
# [2] = biological target: Fuc(a1-2)Gal(b1-3)GlcNAc(b1-3)GalNAc
# Method in brief: as §1
# [3] = biological target: Fuc(a1-2)Gal(b1-3)GlcNAc(b1-3)[Fuc(a1-2)Gal(b1-3)GlcNAc(b1-6)]GalNAc
# Method in brief: as §1
# [4] = biological target: Fuc(a1-2)Gal(b1-3)GlcNAc(b1-3)[Gal(b1-4)GlcNAc(b1-6)]Gal(b1-4)Glc
# Method in brief: as §1
# [5] = biological target: Fuc(a1-2)Gal(b1-3)[Fuc(a1-4)]GlcNAc(b1-2)Man(a1-3)[Fuc(a1-2)Gal(b1-3)[Fuc(a1-4)]GlcNAc(b1-2)Man(a1-6)]Man(b1-4)GlcNAc(b1-4)[Fuc(a1-6)]GlcNAc(b1-4)[Fuc(a1-6)]GlcNAc
# Method in brief: as §1
# Fuc(a1-2)Gal(b1-4)GlcNAc = biological target: Fuc(a1-2)Gal(b1-4)GlcNAc
# Method in brief: as §1
# [6] = biological target: Fuc(a1-2)Gal(b1-4)GlcNAc(b1-2)Man(a1-3)[Fuc(a1-2)Gal(b1-4)GlcNAc(b1-2)Man(a1-6)]Man(b1-4)GlcNAc(b1-4)GlcNAc
# Method in brief: as §1
# [7] = biological target: Fuc(a1-2)Gal(b1-4)[Fuc(a1-3)]GlcNAc(b1-3)GalNAc
# Method in brief: as §1
# [8] = biological target: Fuc(a1-2)[Gal(a1-3)]Gal(b1-3)GlcNAc
# Method in brief: as §1
# [9] = biological target: Fuc(a1-2)[Gal(a1-3)]Gal(b1-3)GlcNAc(b1-2)Man(a1-3)[Fuc(a1-2)[Gal(a1-3)]Gal(b1-3)GlcNAc(b1-2)Man(a1-6)]Man(b1-4)GlcNAc(b1-4)GlcNAc
# Method in brief: as §1
# [10] = biological target: Fuc(a1-2)[Gal(a1-3)]Gal(b1-4)GlcNAc(b1-6)GalNAc
# Method in brief: as §1
# [11] = biological target: Fuc(a1-2)[GalNAc(a1-3)]Gal(b1-4)GlcNAc(b1-3)Gal(b1-4)GlcNAc(b1-3)Gal(b1-4)GlcNAc
# Method in brief: as §1
# [12] = biological target: Gal(b1-3)GalNAc(b1-3)Gal(a1-4)Gal(b1-4)Glc
# Method in brief: as §1
# [13] = biological target: Gal(b1-3)GlcNAc(b1-2)Man(a1-3)[Gal(b1-3)GlcNAc(b1-2)Man(a1-6)]Man(b1-4)GlcNAc(b1-4)GlcNAc
# Method in brief: as §1
# [14] = biological target: Gal(b1-3)GlcNAc(b1-2)Man(a1-3)[Gal(b1-3)GlcNAc(b1-2)Man(a1-6)]Man(b1-4)GlcNAc(b1-4)[Fuc(a1-6)]GlcNAc
# Method in brief: as §1
# [15] = biological target: Gal(b1-3)GlcNAc(b1-2)[Gal(b1-3)GlcNAc(b1-6)]Man(a1-6)[Gal(b1-3)GlcNAc(b1-2)Man(a1-3)]Man(b1-4)GlcNAc(b1-4)GlcNAc
# Method in brief: as §1
# [16] = biological target: Gal(b1-3)[Fuc(a1-4)]GlcNAc
# Method in brief: as §1
# Gal(b1-4)Gal = biological target: Gal(b1-4)Gal
# Method in brief: as §1
# [17] = biological target: Gal(b1-4)GlcNAc(a1-6)Gal(b1-4)GlcNAc
# Method in brief: as §1
# [18] = biological target: Gal(b1-4)GlcNAc(b1-2)Man(a1-3)[Gal(b1-4)GlcNAc(b1-2)Man(a1-6)]Man(b1-4)GlcNAc(b1-4)GlcNAc
# Method in brief: as §1
# [19] = biological target: Gal(b1-4)GlcNAc(b1-2)Man(a1-3)[GlcNAc(b1-4)][Gal(b1-4)GlcNAc(b1-2)Man(a1-6)]Man(b1-4)GlcNAc(b1-4)GlcNAc
# Method in brief: as §1
# [20] = biological target: Gal(b1-4)GlcNAc(b1-2)Man(a1-6)[GlcNAc(b1-2)Man(a1-3)]Man(b1-4)GlcNAc(b1-4)GlcNAc
# Method in brief: as §1
# [21] = biological target: Gal(b1-4)GlcNAc(b1-2)[Gal(b1-4)GlcNAc(b1-4)]Man(a1-3)[GlcNAc(b1-4)][Gal(b1-4)GlcNAc(b1-2)Man(a1-6)]Man(b1-4)GlcNAc(b1-4)GlcNAc
# Method in brief: as §1
# GalNAc6S(b1-4)GlcNAc = biological target: GalNAc6S(b1-4)GlcNAc
# Method in brief: as §1
# GlcA(b1-6)Gal = biological target: GlcA(b1-6)Gal
# Method in brief: as §1
# [22] = biological target: GlcNAc(a1-4)Gal(b1-4)GalNAc
# Method in brief: as §1
# [23] = biological target: GlcNAc(b1-2)Man(a1-3)[GlcNAc(b1-2)Man(a1-6)]Man(b1-4)GlcNAc(b1-4)GlcNAc
# Method in brief: as §1
# [24] = biological target: GlcNAc(b1-2)[GlcNAc(b1-4)]Man(a1-3)[GlcNAc(b1-2)Man(a1-6)]Man(b1-4)GlcNAc(b1-4)GlcNAc
# Method in brief: as §1
# GlcNAc(b1-3)Fuc = biological target: GlcNAc(b1-3)Fuc
# Method in brief: as §1
# [25] = biological target: Man(a1-2)Man(a1-3)[Man(a1-2)Man(a1-6)]Man(a1-6)[Man(a1-2)Man(a1-2)Man(a1-3)]Man
# Method in brief: as §1
# [26] = biological target: Neu5Ac(a2-3)Gal(b1-3)[Fuc(a1-4)]GlcNAc(b1-3)Gal(b1-3)[Fuc(a1-4)]GlcNAc
# Method in brief: as §1
# [27] = biological target: Neu5Ac(a2-3)Gal(b1-4)GlcNAc(b1-3)Gal(b1-4)[Fuc(a1-3)]GlcNAc
# Method in brief: as §1
# Neu5Ac(a2-3)GalNAc = biological target: Neu5Ac(a2-3)GalNAc
# Method in brief: as §1
# [28] = biological target: Neu5Ac(a2-6)Gal(b1-4)GlcNAc(b1-2)Man(a1-3)[GlcNAc(b1-4)][Neu5Ac(a2-6)Gal(b1-4)GlcNAc(b1-2)Man(a1-6)]Man(b1-4)GlcNAc(b1-4)GlcNAc
# Method in brief: as §1
# [29] = biological target: Neu5Ac(a2-6)Gal(b1-4)GlcNAc(b1-2)Man(a1-6)[Gal(b1-4)GlcNAc(b1-2)Man(a1-3)]Man(b1-4)GlcNAc(b1-4)GlcNAc
# Method in brief: as §1
# [30] = biological target: Neu5Ac(a2-6)Gal(b1-4)GlcNAc(b1-2)Man(a1-6)[GlcNAc(b1-2)Man(a1-3)]Man(b1-4)GlcNAc(b1-4)GlcNAc
# Method in brief: as §1
# [31] = biological target: Neu5Ac(a2-6)Gal(b1-4)GlcNAc(b1-2)Man(a1-6)[Man(a1-3)]Man(b1-4)GlcNAc(b1-4)GlcNAc
# Method in brief: as §1
# [32] = biological target: Neu5Ac(a2-6)Gal(b1-4)GlcNAc(b1-6)GalNAc
# Method in brief: as §1
# [33] = biological target: Neu5Ac(a2-8)Neu5Ac(a2-8)Neu5Ac
# Method in brief: as §1
# [34] = biological target: Neu5Ac9Ac(a2-6)Gal(b1-4)GlcNAc
# Method in brief: as §1
binder,measurement,setting,value
B1,glycan array binding signal (z-score),[1],4.07
same,glycan array binding signal (z-score),[2],-0.244
same,glycan array binding signal (z-score),[3],-0.242
same,glycan array binding signal (z-score),[4],-0.249
same,glycan array binding signal (z-score),[5],1.03
same,glycan array binding signal (z-score),Fuc(a1-2)Gal(b1-4)GlcNAc,-0.242
same,glycan array binding signal (z-score),[6],2.51
same,glycan array binding signal (z-score),[7],-0.238
same,glycan array binding signal (z-score),[8],-0.238
same,glycan array binding signal (z-score),[9],3.82
same,glycan array binding signal (z-score),[10],-0.248
same,glycan array binding signal (z-score),[11],-0.233
same,glycan array binding signal (z-score),[12],-0.24
same,glycan array binding signal (z-score),[13],6.61
same,glycan array binding signal (z-score),[14],5.29
same,glycan array binding signal (z-score),[15],5.63
same,glycan array binding signal (z-score),[16],-0.24
same,glycan array binding signal (z-score),Gal(b1-4)Gal,-0.24
same,glycan array binding signal (z-score),[17],-0.241
same,glycan array binding signal (z-score),[18],4.25
same,glycan array binding signal (z-score),[19],-0.106
same,glycan array binding signal (z-score),[20],5.87
same,glycan array binding signal (z-score),[21],-0.239
same,glycan array binding signal (z-score),GalNAc6S(b1-4)GlcNAc,-0.252
same,glycan array binding signal (z-score),GlcA(b1-6)Gal,-0.239
same,glycan array binding signal (z-score),[22],-0.239
same,glycan array binding signal (z-score),[23],5.92
same,glycan array binding signal (z-score),[24],7.33
same,glycan array binding signal (z-score),GlcNAc(b1-3)Fuc,-0.246
same,glycan array binding signal (z-score),[25],-0.246
same,glycan array binding signal (z-score),[26],-0.24
same,glycan array binding signal (z-score),[27],-0.242
same,glycan array binding signal (z-score),Neu5Ac(a2-3)GalNAc,-0.243
same,glycan array binding signal (z-score),[28],-0.251
same,glycan array binding signal (z-score),[29],3.9
same,glycan array binding signal (z-score),[30],5.95
same,glycan array binding signal (z-score),[31],0.262
same,glycan array binding signal (z-score),[32],-0.236
same,glycan array binding signal (z-score),[33],-0.249
same,glycan array binding signal (z-score),[34],-0.245
